The record followed here is the supplement of paper PMC9925115.

Counter-ions that a name gives are not always drawn. ± gives the uncertainty stated by the source.

This test deals with FLX1. Briefly: cell viability z-score within plate (CellTiter-Glo), mean of 3 biological replicates; higher = higher viability relative to plate (less growth inhibition). The note with it: 2 µM; time (hr): 120. On the procedure: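 FLX1 fibrolamellar carcinoma cells (DNAJB1-PRKACA fusion), 600 cells/well in 384-well plates, treated with a Selleck kinase inhibitor library (L1200) at 2 uM for 5 days (120 hr); viability by CellTiter-Glo. A z-score was computed within each plate and averaged over three biological replicates.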
As for `COC(=O)c1ccc2c(c1)NC(=O)/C2=C(\Nc1ccc(N(C)C(=O)CN2CCN(C)CC2)cc1)c1ccccc1` [Nintedanib (BIBF 1120)], the “cell viability z-score within plate” value was 0.242 ± 0.43.

For `CNC(=O)c1ccc(C)c(-n2c(C)cc(OCc3ccc(F)cc3F)c(Br)c2=O)c1`, the “cell viability z-score within plate” value worked out at 0.325 ± 0.62.

As to `CNC(=O)c1ccccc1Sc1ccc2c(/C=C/c3ccccn3)n[nH]c2c1` [Axitinib], the “cell viability z-score within plate” value amounted to 0.834 ± 0.44.

`Cn1cc(-c2ccc3nnc(C(F)(F)c4ccc5ncccc5c4)n3n2)cn1`: the “cell viability z-score within plate” value is -0.299 ± 0.51.

Take `O=C(NC1CCNCC1)c1n[nH]cc1NC(=O)c1c(Cl)cccc1Cl`: the “cell viability z-score within plate” value is -0.72 ± 0.28.

Take `C=CC(=O)N1CCC[C@@H](n2nc(-c3ccc(Oc4ccccc4)cc3)c3c(N)ncnc32)C1`: the “cell viability z-score within plate” value is 0.337 ± 0.4.

Take `COc1ccc(CNC(=O)Nc2ncc([N+](=O)[O-])s2)cc1`: the “cell viability z-score within plate” value was determined as 0.771 ± 0.6.

As for `CCCCCCCCc1ccc(CCC(N)(CO)CO)cc1` [Fingolimod (FTY720) HCl], the “cell viability z-score within plate” value is 0.096 ± 0.62.

`CC(C)n1nc(-c2ccc3oc(N)nc3c2)c2c(N)ncnc21`: the “cell viability z-score within plate” value worked out at 0.871 ± 0.17.

Turning to `Cc1nc(Nc2cnn(C3CCNCC3)c2)nc2c1N(C)C(=O)c1cc3ccccc3cc1N2C`, the “cell viability z-score within plate” value stood at 1.62 ± 0.12.

In the case of `COc1ccc(-c2nc(N3CCOCC3)c3sc(CN(C)c4ncc(C(=O)NO)cn4)cc3n2)cn1`, the “cell viability z-score within plate” value was -0.258 ± 0.92.

For `CCn1c2ccccc2c2cc(Nc3ccnc(NCCCN4CCOCC4)n3)ccc21`, the “cell viability z-score within plate” value is 1.38 ± 0.26.

`C[C@@H]1COC(Nc2ccc3ncnc(Nc4ccc(OCc5nccs5)c(Cl)c4)c3c2)=N1` [Varlitinib]: the “cell viability z-score within plate” value was 0.0259 ± 0.81.

For the compound `CC(C)CC(=O)Nc1n[nH]c2c1CN(C(=O)C1CCN(C)CC1)C2(C)C`, the “cell viability z-score within plate” value is 0.0889 ± 0.24.

With `CS(=O)(=O)c1cccc(CNc2nc(Nc3ccc4c(c3)CCC(=O)N4)ncc2C(F)(F)F)c1`, the “cell viability z-score within plate” value was -2.81 ± 1.3.

On to `C=CC(=O)Nc1cccc(Nc2nc(Nc3ccc(NC4CN(CCF)C4)cc3OC)ncc2C(F)(F)F)c1`, for which the “cell viability z-score within plate” value is -0.00318 ± 1.3.

Regarding `Oc1cccc(-c2nc(N3CCOCC3)c3oc4ncccc4c3n2)c1`, the “cell viability z-score within plate” value was -0.163 ± 0.28.

For the compound `Cc1cc2c(F)c(Oc3ncnn4cc(OC[C@@H](C)O)c(C)c34)ccc2[nH]1`, the “cell viability z-score within plate” value is -1.45 ± 0.81.

On to `OCCn1cc(-c2cnc3nnn(Cc4ccc5ncccc5c4)c3n2)cn1`, for which the “cell viability z-score within plate” value was 0.158 ± 1.6.

Regarding `O=C1NC(=O)C(c2cnc3ccccn23)=C1c1cn2c3c(cc(F)cc13)CN(C(=O)N1CCCCC1)CC2`, the “cell viability z-score within plate” value was 1.17 ± 1.1.

`Cc1ccc(C(=O)Nc2ccc(CN3CCN(C)CC3)c(C(F)(F)F)c2)cc1C#Cc1cnc2cccnn12`: the “cell viability z-score within plate” value is -1.09 ± 0.7.

As to `Cc1c(NC(=O)c2ccc(C(C)(C)C)cc2)cccc1-c1cn(C)c(=O)c(Nc2ccc(C(=O)N3CCOCC3)cc2)n1`, the “cell viability z-score within plate” value was 0.367 ± 0.26.

With `Cc1cc([C@@H](C)Nc2ccccc2C(=O)O)c2nc(N3CCOCC3)cc(=O)n2c1`, the “cell viability z-score within plate” value was -2.82 ± 2.

For the compound `CN1CCN(c2nc(C3=C(c4c[nH]c5ccccc45)C(=O)NC3=O)c3ccccc3n2)CC1` [Sotrastaurin], the “cell viability z-score within plate” value came to 0.764 ± 0.47.

For `Cc1ccc(NC(=O)c2cccc(N(C)C)c2)cc1NC(=O)c1ccc(O)cc1`, the “cell viability z-score within plate” value is -0.188 ± 0.87.

On to `COc1cc(Nc2c(C#N)cnc3cc(OCCCN4CCN(C)CC4)c(OC)cc23)c(Cl)cc1Cl` [Bosutinib (SKI-606)], for which the “cell viability z-score within plate” value turned out to be 0.309 ± 0.56.

Consider `O=c1c(-c2ccc(O)cc2)coc2cc(O)cc(O)c12` [Genistein], for which the “cell viability z-score within plate” value is -0.148 ± 0.52.

For the compound `FC(F)c1nc2ccccc2n1-c1nc(N2CCOCC2)nc(N2CCOCC2)n1`, the “cell viability z-score within plate” value amounted to 0.852 ± 0.61.

With `Cc1ccc(NC(=O)c2ccc(CN3CCN(C)CC3)cc2)cc1Nc1nccc(-c2cccnc2)n1` [Imatinib Mesylate (STI571)], the “cell viability z-score within plate” value is -1.25 ± 0.88.

In the case of `Cc1ccc(NC(=O)c2cccc(C(C)(C)C#N)c2)cc1Nc1ccc2ncn(C)c(=O)c2c1`, the “cell viability z-score within plate” value was -1.84 ± 0.14.

Turning to `Cc1cc(F)c(Nc2ncnc3cc(OCc4ccccc4)ccc23)cc1O`, the “cell viability z-score within plate” value is -0.328 ± 0.22.

For `Cn1c(Nc2ccc(C(F)(F)F)cc2)nc2cc(Oc3ccnc(-c4ncc(C(F)(F)F)[nH]4)c3)ccc21`, the “cell viability z-score within plate” value came to 0.193 ± 0.26.

For `NC(=O)Nc1cc(-c2cccc(F)c2)sc1C(=O)N[C@H]1CCCNC1`, the “cell viability z-score within plate” value was 0.408 ± 0.47.

`O=C(NCc1ccccc1)c1csc(Nc2ccncn2)n1` [Thiazovivin]: the “cell viability z-score within plate” value was -0.686 ± 0.81.

`CCc1cccc(CC)c1NC(=O)N1Cc2[nH]nc(NC(=O)c3ccc(N4CCN(C)CC4)cc3)c2C1`: the “cell viability z-score within plate” value was -0.62 ± 0.28.

Take `CCOc1cc2ncc(C#N)c(Nc3ccc(F)c(Cl)c3)c2cc1NC(=O)/C=C/CN(C)C` [Pelitinib (EKB-569)]: the “cell viability z-score within plate” value was -1.38 ± 0.64.

With `Cc1[nH]nc2ccc(-c3cncc(OC[C@@H](N)Cc4ccccc4)c3)cc12`, the “cell viability z-score within plate” value is 0.657 ± 0.13.
